Among the data in the supplement of paper PMC4840960 are myelination values, retold here.

SMILES strings stand for the structures. Structures can show the parent of a compound that is named as a salt. A number with no mark means an inactive call.

The experiment relates to E18 rat cortical neuron-glia co-culture. The experiment can be described thus: myelination (MBP fiber length per Olig2+ nucleus), % of 1 µM DAPT response (DMSO = 0) (% of DAPT); higher = more myelination, active = 50 or more. Conditions: 1 µM; treatment time: 8 days (DIV5-DIV13). The procedure, abridged:
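Rat cortical co-cultures from E18 tissue were dissociated with papain and plated at 20,000 cells/well on 96-well plates coated with poly-d-lysine/laminin. From DIV5 to DIV13, library compounds were added at 1 or 5 µM in myelination medium. After fixation in 4 % paraformaldehyde, cultures were immunostained for MBP and Olig2 and counterstained with DAPI, and four 10X fields were analysed in each of duplicate wells. The myelination value is the length of continuous straight MBP fibers per Olig2+ nucleus, normalised so that 0.1 % DMSO is 0 and a 1 µM positive control is 100.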
Regarding `CCOC(=O)[C@H](CCc1ccccc1)N[C@H]1CCc2ccccc2N(CC(=O)O)C1=O` [Benazepril], the myelination was -15.3.

`Cc1cc2c(s1)Nc1ccccc1N=C2N1CCN(C)CC1` [Olanzapine]: the myelination is -0.209.

With `CC1=C(C/C=C(\C)CCC[C@H](C)CCC[C@H](C)CCCC(C)C)C(=O)c2ccccc2C1=O` [Phylloquinone], the myelination was -4.4.

In the case of `CN(CCO)CC(O)Cn1cnc2c1c(=O)n(C)c(=O)n2C` (stereo unspecified) [Jupal], the myelination is -7.05.

With `C[C@H]1C[C@@H]2[C@H]([C@@H](O)C[C@@]3(C)[C@H]2CC[C@]3(O)C(=O)CO)[C@@]2(C)C=CC(=O)C=C12` [Methylprednisolone], the myelination was -0.665.

As to `CC(=O)OCC(=O)[C@@]1(O)CC[C@H]2[C@@H]3CCC4=CC(=O)C=C[C@]4(C)[C@H]3[C@@H](O)C[C@@]21C` [Prednisolone acetate], the myelination was -5.64.

`Clc1cccc(Cl)c1NC1=NCCN1` [Clonidine hydrochloride]: the myelination was -10.4.

Take `Cn1ccnc1S` [Methimazole]: the myelination was -14.3.

On to `C[C@@H]1C[C@H]2[C@@H]3C[C@H](F)C4=CC(=O)C(Cl)=C[C@]4(C)[C@@]3(F)[C@@H](O)C[C@]2(C)[C@@]1(O)C(=O)CO` [Halometasone hydrate], for which the myelination is -20.7.

For the compound `COc1c(N2C[C@@H]3CCCN[C@@H]3C2)c(F)cc2c(=O)c(C(=O)O)cn(C3CC3)c12` [Moxifloxacin], the myelination was -12.3.

Regarding `CC(C)NCC(O)c1ccc(O)c(O)c1` (stereo unspecified) [Isoproterenol], the myelination was 13.7.
